From PubChem BioAssay (Tox21)
Inconclusive results are not listed. Active and inactive are the calls of the source. Unless noted, calls follow the shape of the dose curve; as a rule, active = well fitted curve in the direction sought with a large enough effect in the repeat runs; inconclusive = weak or mixed curves; inactive = no such curve, though single readings can be large; an effect the other way counts as inactive or inconclusive.

How the values were obtained:
[1] = qHTS assay to identify small molecule antagonists of the retinoid-related orphan receptor gamma (ROR-gamma) signaling pathway - cell viability counter screen (AID 1159520); also: nearly all actives have a fitted effect of over 50% in size
In short: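 Tet-on ROR gamma CHO cells (1,000/well) were plated 4 hr, given compounds in DMSO for 2 hr at 37 C, then induced with 1 uM final doxycycline for 16 hr. Viability was read as ATP by CellTiter-Glo luminescence after 30 min.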

[2] = target: Nuclear receptor ROR-gamma (Homo sapiens) (UniProt P51449); experiment: qHTS assay to identify small molecule antagonists of the retinoid-related orphan receptor gamma (ROR-gamma) signaling pathway (AID 1159521;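 also: CHO cells with doxycycline inducible ROR-gamma driving an RORE luciferase reporter; top concentration of the series differs between compounds; nearly all actives have a fitted effect of over 50% in size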)
In short: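 CHO cells expressing RORγ under a TET-on promoter, luciferase under RORE control. Dox 1 uM final, 16 h; compounds added 2 h prior. Luminescence decrease measured.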

[3] = qHTS assay to identify small molecule agonists of the AP-1 signaling pathway - cell viability counter screen (AID 1159525; calls by dose curve; also: nearly all actives have a fitted effect of over 55% in size)
In short: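 Each titration point was normalised to DMSO and tetra n-octyl ammonium bromide controls. The read was Cell Titer Glo luminescence after 30 min at RT, following 5 h compound exposure of ME-180 AP-1-bla cells at 37 °C.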

[4] = qHTS assay to identify small molecule agonists of the AP-1 signaling pathway (AID 1159526; calls by dose curve)
[5] = target: Retinoic acid receptor RXR-alpha (Homo sapiens) (UniProt P19793); experiment: qHTS assay to identify small molecule agonists of the RXR signaling pathway (AID 1159527; calls by dose curve; also: nearly all actives have a fitted effect of over 35% in size)
Chain of Retinoic acid receptor RXR-alpha (Homo sapiens) (P19793 whole entry, looked up): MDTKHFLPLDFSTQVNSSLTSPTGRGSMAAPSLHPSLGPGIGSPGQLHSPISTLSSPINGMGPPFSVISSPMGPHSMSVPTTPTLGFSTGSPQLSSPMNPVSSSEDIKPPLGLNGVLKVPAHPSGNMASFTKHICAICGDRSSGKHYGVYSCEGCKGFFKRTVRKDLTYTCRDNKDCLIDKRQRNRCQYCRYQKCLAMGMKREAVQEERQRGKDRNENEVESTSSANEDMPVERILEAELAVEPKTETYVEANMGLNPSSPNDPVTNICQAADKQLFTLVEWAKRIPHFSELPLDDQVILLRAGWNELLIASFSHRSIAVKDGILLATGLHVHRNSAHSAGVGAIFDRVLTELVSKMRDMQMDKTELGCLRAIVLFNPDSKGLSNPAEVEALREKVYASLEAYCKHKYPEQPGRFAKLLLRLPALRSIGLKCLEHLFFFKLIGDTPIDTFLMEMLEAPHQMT
In short: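 Beta-lactamase reporter assay, agonist format. Engineered HEK 293T line, charcoal-stripped FBS at 2%, overnight (16 hr) exposure, fluorescence at 460 and 530 nm after 405 nm excitation.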

[6] = qHTS assay to identify small molecule antagonists of the retinoid acid receptor (RAR) signaling pathway - cell viability counter screen (AID 1159551); also: nearly all actives have a fitted effect of over 35% in size
In short: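 C3RL4 RARE-luciferase line; cpds + retinol 1 uM final, 6 h, 37 C/5% CO2; CellTiter-Glo ATP luminescence, 30 min RT.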

[7] = qHTS assay to identify small molecule antagonists of the retinoic acid receptor (RAR) signaling pathway (AID 1159552; also: nearly all actives have a fitted effect of over 50% in size)
In short: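 Readout: luciferase luminescence, 30 min post-reagent at RT. Setup: C3RL4 RARE reporter cells, compounds plus retinol 1 uM final, 6 hr incubation at 37 C and 5% CO2.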

[8] = qHTS assay to identify small molecule agonists of the RXR signaling pathway - cell viability counter screen (AID 1159529); also: series mostly up to about 77 µM; nearly all actives have a fitted effect of over 50% in size
In short: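 Same-well viability check after the LiveBLAzer FRET read: CellTiter-Glo added, luminescence measured after 30 min at room temperature. Reporter HEK 293T cells had been treated with compounds for 16 hr following a 5 hr preincubation.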

[9] = qHTS assay to identify small molecule agonists of the peroxisome proliferator-activated receptor delta (PPARd) signaling pathway - cell viability counter screen (AID 743211); also: nearly all actives have a fitted effect of over 55% in size
In short: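 Luminescent ATP viability assay (CellTiter-Glo, 30 min RT) in UAS-bla HEK293H cells carrying the PPAR delta reporter construct, 3000 cells/well, after a 17 h compound treatment at 37 C.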

[10] = target: Peroxisome proliferator-activated receptor delta (Homo sapiens) (UniProt Q03181); experiment: qHTS assay to identify small molecule agonists of the peroxisome proliferator-activated receptor delta (PPARd) signaling pathway (AID 743212; calls by dose curve)
Chain of Peroxisome proliferator-activated receptor delta (Homo sapiens) (Q03181 whole entry, looked up): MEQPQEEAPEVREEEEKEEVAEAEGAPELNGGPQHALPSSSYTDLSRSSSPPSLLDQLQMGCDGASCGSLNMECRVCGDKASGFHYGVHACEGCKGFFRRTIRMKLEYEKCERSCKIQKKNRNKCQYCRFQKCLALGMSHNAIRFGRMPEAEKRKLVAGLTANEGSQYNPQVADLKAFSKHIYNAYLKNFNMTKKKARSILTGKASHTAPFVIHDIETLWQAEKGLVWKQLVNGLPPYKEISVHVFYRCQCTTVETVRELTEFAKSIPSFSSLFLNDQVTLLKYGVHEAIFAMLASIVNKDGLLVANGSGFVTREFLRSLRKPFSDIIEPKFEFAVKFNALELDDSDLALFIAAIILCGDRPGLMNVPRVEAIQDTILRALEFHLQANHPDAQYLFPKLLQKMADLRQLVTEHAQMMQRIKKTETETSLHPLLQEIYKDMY
In short: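 Beta-lactamase reporter read by fluorescence (LiveBLAzer B/G FRET, 2 h, room temperature). Test agents, in DMSO, incubated at 37 C with PPARd-bla HEK293H cells.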

[11] = qHTS assay to identify small molecule antagonists of the peroxisome proliferator-activated receptor delta (PPARd) signaling pathway - cell viability counter screen (AID 743213); also: nearly all actives have a fitted effect of over 50% in size
In short: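 Same-well viability: cells pre-incubated 5 h, dosed with compound plus 300 nM L165041, kept 17 h at 37 C, FRET substrate 2 h RT, then CellTiter-Glo 30 min RT and luminescence.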

[12] = target: Peroxisome proliferator-activated receptor delta (Homo sapiens) (UniProt Q03181); experiment: qHTS assay to identify small molecule antagonists of the peroxisome proliferator-activated receptor delta (PPARd) signaling pathway (AID 743215; active = well fitted inhibition curve with a large enough effect in the signal ratio in the repeat runs, not every such curve was filed as active; the % refers to the signal ratio;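 also: cells stimulated with agonist L165041 at 300 nM final during compound exposure; series mostly up to about 62 µM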)
In short: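 HEK293H GeneBLAzer PPARd UAS-bla reporter cells; cpd + L165041 300 nM final, 17 h 37 C; LiveBLAzer B/G FRET substrate 2 h RT; fluorescence intensity read-out. Antagonist mode.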

[13] = qHTS assay to identify small molecule agonists of the farnesoid-X-receptor (FXR) signaling pathway - cell viability counter screen (AID 743218); also: nearly all actives have a fitted effect of over 45% in size
In short: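 Luminescence from CellTiter-Glo, read after 30 min at RT, reports viability of GeneBLAzer FXR-UAS-bla HEK 293T cells treated 16 h with compounds in the wells used for the beta-lactamase reporter.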

[14] = target: Bile acid receptor (Homo sapiens) (UniProt Q96RI1); experiment: qHTS assay to identify small molecule agonists of the farnesoid-X-receptor (FXR) signaling pathway (AID 743220; active = well fitted activation curve with a large enough effect in the signal ratio in the repeat runs, not every such curve was filed as active; the % refers to the signal ratio)
Chain of Bile acid receptor (Homo sapiens) (Q96RI1 whole entry, looked up): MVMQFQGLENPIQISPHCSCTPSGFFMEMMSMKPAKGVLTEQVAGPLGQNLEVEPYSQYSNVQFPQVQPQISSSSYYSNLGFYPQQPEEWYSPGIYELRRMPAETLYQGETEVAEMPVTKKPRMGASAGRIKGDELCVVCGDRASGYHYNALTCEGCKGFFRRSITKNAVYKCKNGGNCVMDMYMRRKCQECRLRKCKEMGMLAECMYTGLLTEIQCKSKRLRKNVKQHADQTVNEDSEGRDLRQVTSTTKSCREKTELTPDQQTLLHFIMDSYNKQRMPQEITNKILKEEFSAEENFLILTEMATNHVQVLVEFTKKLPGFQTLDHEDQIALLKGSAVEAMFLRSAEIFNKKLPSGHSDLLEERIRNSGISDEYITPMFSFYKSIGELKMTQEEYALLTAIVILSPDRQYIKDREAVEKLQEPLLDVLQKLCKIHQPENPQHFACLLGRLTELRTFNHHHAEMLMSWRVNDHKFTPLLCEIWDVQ
In short: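 FXR-UAS-bla HEK 293T cells carrying a UAS-driven beta-lactamase reporter were plated for 5 h at 37C/5% CO2, then exposed to DMSO-dissolved Tox21 10K compounds for 16 h at 37C. A LiveBLAzer B/G FRET substrate was loaded for 2 h at room temperature before fluorescence reading.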

[15] = target: Vitamin D3 receptor (Homo sapiens) (UniProt P11473); experiment: qHTS assay to identify small molecule antagonists of the vitamin D receptor (VDR) signaling pathway (AID 743223; active = well fitted inhibition curve with a large enough effect in the signal ratio in the repeat runs, not every such curve was filed as active; the % refers to the signal ratio)
Chain of Vitamin D3 receptor (Homo sapiens) (P11473 whole entry, looked up): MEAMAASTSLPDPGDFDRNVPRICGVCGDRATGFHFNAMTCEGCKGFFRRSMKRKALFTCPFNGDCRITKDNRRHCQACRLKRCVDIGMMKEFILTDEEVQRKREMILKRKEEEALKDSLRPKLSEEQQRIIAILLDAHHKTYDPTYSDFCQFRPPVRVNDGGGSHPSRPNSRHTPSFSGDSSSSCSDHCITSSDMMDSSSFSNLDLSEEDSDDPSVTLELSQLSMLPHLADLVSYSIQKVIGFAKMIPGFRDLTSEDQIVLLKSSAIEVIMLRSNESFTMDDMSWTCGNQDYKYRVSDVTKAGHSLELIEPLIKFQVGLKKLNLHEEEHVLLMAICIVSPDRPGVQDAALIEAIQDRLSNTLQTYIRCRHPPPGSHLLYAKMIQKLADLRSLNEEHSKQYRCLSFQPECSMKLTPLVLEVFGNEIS
In short: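 Agonist 1alpha,25-dihydroxyvitamin D3 (3 nM in well) was added with each compound to VDR-bla cells preincubated 4 h. Cells stood 16 h at 37C, then FRET substrate 2 h at room temperature; fluorescence intensity recorded.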

[16] = qHTS assay to identify small molecule agonists of the vitamin D receptor (VDR) signaling pathway - cell viability counter screen (AID 743224)
In short: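 Cytotoxicity counter screen: VDR-bla cells, 16 h compound exposure at 37C, 5% CO2; CellTiter-Glo luminescence, 30 min RT, same wells as bla read.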

[17] = qHTS assay to identify small molecule antagonists of the vitamin D receptor (VDR) signaling pathway - cell viability counter screen (AID 743225); also: nearly all actives have a fitted effect of over 50% in size
In short: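 Luminescent cell viability (CellTiter-Glo) in VDR-bla HEK 293T cells after 16 h compound exposure at 37C in the presence of 3 nM final 1-alpha,25-dihydroxy vitamin D3.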

[18] = target: Bile acid receptor (Homo sapiens) (UniProt Q96RI1); experiment: qHTS assay to identify small molecule antagonists of the farnesoid-X-receptor (FXR) signaling pathway (AID 743217; active = well fitted inhibition curve with a large enough effect in the signal ratio in the repeat runs, not every such curve was filed as active; the % refers to the signal ratio)
In short: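 Read-out: beta-lactamase FRET fluorescence (LiveBLAzer B/G substrate, 2 h, room temperature) in GeneBLAzer FXR-UAS-bla HEK 293T cells. Compounds were co-dosed with 50 uM chenodeoxycholic acid (final) and incubated 16 h at 37 °C.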

[19] = qHTS assay to identify small molecule antagonists of the farnesoid-X-receptor (FXR) signaling pathway - cell viability counter screen (AID 743221; active = well fitted cell-killing curve with a large enough effect in the repeat runs, not every such curve was filed as active; also: nearly all actives have a fitted effect of over 50% in size)
In short: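 In GeneBLAzer FXR-UAS-bla HEK 293T cells stimulated with 50 uM chenodeoxycholic acid (final), compounds acted for 16 h at 37 C. Viability was assessed afterwards by CellTiter-Glo luminescence.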

Measured: Potency

C=C(C)C1CCC(C)CC1O (stereo not given)
inactive: [1] | [2] | [3] | [4] | [5] | [6]

CCOC(=O)[C@H](C)O
inactive: [1] | [2] | [3] | [4] | [5] | [6] | [7]

Cc1cccc2c1ccc1ccccc12
inactive: [1] | [2] | [3] | [4] | [5] | [8] | [6] | [7]

CC(C)(C)c1cc(CCC(=O)OCCSCCOC(=O)CCc2cc(C(C)(C)C)c(O)c(C(C)(C)C)c2)cc(C(C)(C)C)c1O
inactive: [1] | [2] | [3] | [4] | [5] | [8] | [6]

C/C(=N\[Si](C)(C)C)O[Si](C)(C)C
inactive: [1] | [2] | [3] | [4] | [5] | [8] | [6]

COc1cc(OC)nc(NC(=O)NS(=O)(=O)Nc2ccccc2C(=O)N(C)C)n1
inactive: [1] | [2] | [3] | [4] | [5] | [8] | [6]

SC1CCCCC1
not listed: [7] | [18] | [19]
inactive: all other assays above

COc1c(Br)cc(Br)c(C)c1Br
not listed: [7] | [10] | [12] | [15]
inactive: all other assays above

NC(=O)c1ccccc1Cl
inactive: [1] | [2] | [3] | [4] | [5] | [8] | [6]

O=C1CCC(=O)N1
inactive: [1] | [2] | [3] | [4] | [5] | [8] | [6]

O=[N+]([O-])c1ccc(CO)cc1
inactive: [1] | [2] | [3] | [4] | [5] | [8] | [6] | [7]
